Drawing on PubChem BioAssay (NCATS), this text covers Potency for 18 compounds.

SMILES strings stand for the structures. Records with an inconclusive call do not appear. Active and inactive are the calls of the source. The call rests on the fitted dose curve; in most records, active means well fitted curve in the direction sought with a large enough effect; inconclusive means small, poorly fitted or top-dose-only effect, or another doubt; inactive means no such curve, though single readings can be large; an effect the other way counts as inactive or inconclusive.

Test [1] in a line: Quantitative High-Throughput drug screen in 47 multiple myeloma cell lines against the NCATS MIPE library collection: KMS26_JCRB cell viability assay (AID 1918975). Further: nearly all actives have a fitted effect of over 45% in size. A digest of the protocol: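 Approved and investigational drugs from MIPE 4.0 were added by pin tool to 500 cells per well. After 48 hours at 37C, ATP-based CellTiter-Glo luminescence indicated remaining viability.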

Test [2] in a line: Quantitative High-Throughput drug screen in 47 multiple myeloma cell lines against the NCATS MIPE library collection: NCIH929_DSMZ cell viability assay (AID 1918978). Further: nearly all actives have a fitted effect of over 35% in size. The method, boiled down: (§1)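 ATP-based CellTiter-Glo luminescence after 48 h drug exposure (37 °C, 5% CO2) of 500 myeloma cells per well. DMSO-only wells set 100% viability, media-only wells 0%; MIPE 4.0 library added by pin tool.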

Test [3] in a line: Quantitative High-Throughput drug screen in 47 multiple myeloma cell lines against the NCATS MIPE library collection: MM1S_ATCC cell viability assay (AID 1918980). Further: nearly all actives have a fitted effect of over 45% in size. A digest of the protocol:
as §1

Test [4] in a line: Quantitative High-Throughput drug screen in 47 multiple myeloma cell lines against the NCATS MIPE library collection: MM1R_ATCC cell viability assay (AID 1918981). Further: nearly all actives have a fitted effect of over 35% in size. The method, boiled down:
as §1

A short description of test [5]: Quantitative High-Throughput drug screen in 47 multiple myeloma cell lines against the NCATS MIPE library collection: KMS34_JCRB cell viability assay (AID 1918985). Further: nearly all actives have a fitted effect of over 40% in size. The method, boiled down: as §1
Test [6] can be described thus: Quantitative High-Throughput drug screen in 47 multiple myeloma cell lines against the NCATS MIPE library collection: OCIMY7_PLB cell viability assay (AID 1918987). Further: nearly all actives have a fitted effect of over 65% in size. A digest of the protocol:
as §1

Test [7] is described as follows: Quantitative High-Throughput drug screen in 47 multiple myeloma cell lines against the NCATS MIPE library collection: KMS28PE_JCRB cell viability assay (AID 1918983). Further: nearly all actives have a fitted effect of over 35% in size. A digest of the protocol:
as §1

Test [8] in a line: Quantitative High-Throughput drug screen in 47 multiple myeloma cell lines against the NCATS MIPE library collection: MOLP8_DSMZ cell viability assay (AID 1918977). Further: nearly all actives have a fitted effect of over 45% in size. A digest of the protocol: as §1
A short description of test [9]: Quantitative High-Throughput drug screen in 47 multiple myeloma cell lines against the NCATS MIPE library collection: L363_DSMZ cell viability assay (AID 1918984). Further: nearly all actives have a fitted effect of over 40% in size. The method, boiled down: as §1
Test [10] is described as follows: Quantitative High-Throughput drug screen in 47 multiple myeloma cell lines against the NCATS MIPE library collection: KMS21BM_JCRB cell viability assay (AID 1918974). A digest of the protocol:
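Myeloma cell lines, 500 cells per well, exposed to MIPE 4.0 library compounds for 48 h at 37C, 5% CO2. Viability from ATP by CellTiter-Glo luminescence; normalised to DMSO (100%) and media-only (0%) wells.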
Potency means the concentration at half of the fitted maximal effect.

For `CN1CCN(C(=O)O[C@H]2c3nccnc3C(=O)N2c2ccc(Cl)cn2)CC1`, the Potency result in test [1], in test [2], in test [3], in test [4], in test [5] and in test [6] was “inactive” in each case.
Take `O=C(O)C(=O)c1cn(Cc2ccccc2)c2ccc(-c3ccc(OC(F)(F)F)cc3)cc12`: the Potency entry in [1], in test [4] and in test [5] was “inactive” each time. For the same compound, the Potency was 23.5 µM (active) in test [3] and 3.32 µM (active) in test [7].
For `C[C@@H]1[C@@H](C(=O)C[C@H]2O[C@@H]3O[C@]4(C)CC[C@@H]5[C@H](C)CC[C@@H]([C@H]2C)[C@@]35OO4)O[C@@H]2O[C@]3(C)CC[C@H]4[C@H](C)CC[C@@H]1[C@@]24OO3`, the Potency is 0.59 µM (active) in test [1]; 0.526 µM (active) in test [8]; 0.132 µM (active) in [2]; 16.6 µM (active) in test [3]; 3.72 µM (active) in test [4]; 0.418 µM (active) in test [7]. For the same compound, the Potency in test [9] is 0.059 µM (active); in [5], 0.235 µM (active); in test [6] it was 0.0743 µM (active).
Take `Cn1cc(C2=C(c3cn(C4CCN(Cc5ccccn5)CC4)c4ccccc34)C(=O)NC2=O)c2ccccc21`: the Potency in test [10] is 0.166 µM (active); in test [1], 16.6 µM (active); in test [2], 5.9 µM (active); in test [3], 7.43 µM (active); in test [4], 13.2 µM (active); in test [9] it was 0.833 µM (active). Also, the figures for the Potency in [5] and in test [6] were 10.5 µM (active) and 3.72 µM (active), respectively. Further, the Potency result in test [8] is “inactive”.
Consider `COC[C@@H](NC(C)=O)C(=O)NCc1ccccc1`, for which the Potency entry in test [8], in test [2], in test [4], in test [7], in [9] and in test [5] was “inactive” throughout.
With `CN(C)CCN(C)CCc1ccc(Cl)c(Cl)c1`, the Potency entry in test [1], in [2], in test [4] and in test [7] was “inactive” in each case.
For the compound `CCCC(C)(COC(N)=O)COC(=O)NC(C)C` (centres undefined), the Potency result in test [1], in test [8], in [2], in test [4], in test [7] and in test [9] was “inactive” in each case. Further, the Potency result in test [6] is “inactive”.
On to `NCC1(CC(=O)O)CCCCC1`, for which the Potency entry in [2], in test [3] and in [7] was “inactive” in each case.
Take `CNC(=O)c1ccc(N2C(=S)N(c3ccc(C#N)c(C(F)(F)F)c3)C(=O)C23CCC3)cc1F`: the Potency was 18.7 µM (active) in [1]; 1.32 µM (active) in [2]; 1.05 µM (active) in [3]; 13.2 µM (active) in [4]; 2.96 µM (active) in test [6]. In test [7], the Potency result was “inactive”.
`CNC(=O)N1N=C(c2ccc(N)cc2)c2cc3c(cc2CC1C)OCO3` (centres undefined): the Potency was 1.48 µM (active) in test [10]; 3.32 µM (active) in test [1]; 16.6 µM (active) in [3]; 4.69 µM (active) in [7]; 5.26 µM (active) in [9]; 1.48 µM (active) in test [6].
Consider `CNCC(O)c1ccc(O)cc1` (centres undefined), for which the Potency entry in test [8], in [2], in [7], in test [5] and in test [6] was “inactive” in each case. The values for the Potency in [3] and in test [4] were 14.8 µM (active) and 4.18 µM (active), respectively.
In the case of `COc1ccc(C(=O)c2c(C)n(CCN3CCOCC3)c3ccccc23)cc1`, the Potency result in test [8], in [2], in [4] and in test [7] was “inactive” throughout.
On to `COC[C@H]1OC(=O)c2coc3c2[C@@]1(C)C1=C(C3=O)C2CCC(=O)[C@@]2(C)C[C@H]1OC(C)=O` (some centres undefined), for which the Potency is 1.18 µM (active) in test [1]; 1.32 µM (active) in test [8]; 0.469 µM (active) in [2]; 14.8 µM (active) in test [3]; 1.18 µM (active) in test [4]; 6.62 µM (active) in test [7]. Further, the Potency in test [9] is 11.8 µM (active); in [5] it was 7.43 µM (active); in test [6], 0.743 µM (active).
Regarding `COc1ccc2c(c1OC)CN1CCc3cc4c(cc3C1C2)OCO4` (centres undefined), the Potency entry in test [2], in test [5] and in test [6] was “inactive” in each case. In test [9], the Potency is 5.9 µM (active).
With `COC1(CS(=O)c2ccccc2)CCN(CCc2c[nH]c3ccc(F)cc23)CC1` (centres undefined), the Potency entry in test [10], in test [1], in [8], in test [2], in test [4] and in test [5] was “inactive” in each case. Also, the Potency in test [7] is 8.33 µM (active).
As to `CC(O)(CS(=O)(=O)c1ccc(F)cc1)C(=O)Nc1ccc(C#N)c(C(F)(F)F)c1` (centres undefined), the Potency in test [1] is 1.18 µM (active); in test [2] it was 0.187 µM (active); in test [3], 0.132 µM (active); in [4], 1.05 µM (active); in test [9] it was 1.48 µM (active); in [6], 0.743 µM (active).
Take `CN(C)[C@@H]1C(=O)C(C(N)=O)=C(O)[C@@]2(O)C(=O)C3=C(O)c4c(O)cccc4[C@@](C)(O)[C@H]3C[C@@H]12`: the Potency entry in test [8], in test [2] and in test [9] was “inactive” throughout.
With `Cn1c(CCCC(=O)O)nc2cc(N(CCCl)CCCl)ccc21`, the Potency was 5.9 µM (active) in [1]; 3.32 µM (active) in test [8]; 13.2 µM (active) in test [2]; 23.5 µM (active) in test [3]; 18.7 µM (active) in test [4]; 7.43 µM (active) in [7]. Also, the Potency in [6] was 6.62 µM (active). The Potency entry in [9] was “inactive”.
